In PubChem BioAssay (NCI):
About 79,000 compounds went through this panel and 15% of them were active in at least one assay; those are over-represented in the sample as a whole. A number with no mark means an inactive call. The source made the active and inactive calls. Rule as the data show it: active = growth inhibition above about 70%; inactive = the rest.

Experiments:
[1] = NCI Yeast Anticancer Drug Screen. Data for the rad50 strain (AID 155);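 also: 0% = growth of vehicle-only cultures of the same strain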; conditions: S. cerevisiae rad50 strain growth inhibition, active compounds read high
Method in brief: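 Cells are treated with compound, grown, and their growth is then scored against vehicle-only cultures of the same repair-deficient yeast strain.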

[2] = NCI Yeast Anticancer Drug Screen. Data for the mec2-1 strain (AID 157); conditions: S. cerevisiae mec2-1 strain, active compounds read high
Method in brief: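 Each compound was tested on mec2-1 yeast, a strain altered in DNA damage repair or cell cycle control. Growth inhibition is reported relative to vehicle.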

[3] = NCI Yeast Anticancer Drug Screen. Data for the sgs1 mgt1 strain (AID 161);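 also: 0% = growth of cultures given vehicle only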; conditions: S. cerevisiae sgs1 mgt1 strain, active compounds read high
Method in brief: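 Genetically altered yeast, compound exposure, growth inhibition relative to vehicle.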

[4] = NCI Yeast Anticancer Drug Screen. Data for the cln2 rad14 strain (AID 165);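 also: 0% = growth equal to vehicle treated cultures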; conditions: S. cerevisiae cln2 rad14 strain, active compounds read high
Method in brief: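 Test compounds were added to cln2 rad14 yeast cultures; inhibition of growth was then determined by comparison with vehicle treatment.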

[5] = NCI Yeast Anticancer Drug Screen. Data for the bub3 strain (AID 167); conditions: S. cerevisiae bub3 mutant strain, active compounds read high
Method in brief: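 Part of a panel of yeast mutants defective in DNA damage repair or cell cycle regulation. Each strain is grown with compound, and inhibition is calculated relative to solvent-treated cultures.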

[6] = NCI Yeast Anticancer Drug Screen. Data for the mlh1 rad18 strain (AID 175); conditions: S. cerevisiae mlh1 rad18 strain growth inhibition, active compounds read high
Method in brief: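 Inhibition values reflect reduced growth of mutant yeast versus vehicle-treated controls following compound exposure; the mutations affect DNA damage repair.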

[7] = at 5.0 µM (retest, dose inferred, filed as 0.5)
[8] = at 50.0 µM (retest, dose inferred, filed as 5.0)

| SMILES | growth inhibition [1, 7] [%] | growth inhibition [1, 8] | growth inhibition ([1]; at 50.0 µM) | growth inhibition [2, 7] [%] | growth inhibition [2, 8] | growth inhibition ([2]; at 50.0 µM) | growth inhibition [3, 7] [%] | growth inhibition [3, 8] | growth inhibition ([3]; at 50.0 µM) | growth inhibition [4, 7] [%] | growth inhibition [4, 8] | growth inhibition ([4]; at 50.0 µM) | growth inhibition [5, 7] [%] | growth inhibition [5, 8] | growth inhibition ([5]; at 50.0 µM) | growth inhibition [6, 7] [%] | growth inhibition [6, 8] | growth inhibition ([6]; at 50.0 µM) |
| --- | --- | --- | --- | --- | --- | --- | --- | --- | --- | --- | --- | --- | --- | --- | --- | --- | --- | --- |
| O=C1c2ccccc2/C=C\C(c2ccccc2)=N/N1c1ccccc1Cl | 7 | 52% | 84.8% (active) | 0 | 69% | 83.5% (active) | 9 | 81% (active) | 83.8% (active) | -2 | 37% | 60.2% | -4 | 52% | 85.2% (active) | 7 | 48% | 84.7% (active) |
| COC(=O)c1nnn(-c2cccc(C(F)(F)F)c2)c1C(=O)c1ccc(Cl)c(Cl)c1 | -3 | 98% (active) | 97.7% (active) | 8 | 98% (active) | 80% (active) | -5 | 99% (active) | 97.7% (active) | 9 | 95% (active) | 59.2% | 16 | 98% (active) | 89.4% (active) | 4 | 98% (active) | 97% (active) |
| CCOC(=O)/C(C#N)=C/c1coc2cc(C)cc(C)c2c1=O | 6 | 100% (active) | 70.4% (active) | 2 | 97% (active) | 90.4% (active) | -3 | 98% (active) | 79.9% (active) | -2 | 89% (active) | 89.3% (active) | -20 | 93% (active) | 83% (active) | 15 | 98% (active) | 65.8% |
| N#CC1(C#N)C(C#N)(C#N)C12CCCC2 | 5 | 50% | 38.9% | 4 | 54% | 21.4% | 4 | 66% | 74% (active) | 1 | 30% | 16.9% | 4 | 81% (active) | 12.4% | 5 | 91% (active) | 67.3% |
| CC1C(c2ccc(Cl)cc2)c2cc3c(cc2OC1N1CCOCC1)OCO3 (stereo not given) | -19 | 6% | 48.4% | -30 | -7% | 58.4% | -24 | -4% | 82.2% (active) | -27 | 5% | 90% (active) | -29 | -24% | 91.3% (active) | -39 | 8% | 59.4% |
| O=C1CCCC/C1=C\c1ccc(Cl)c(Cl)c1 | 12 | 99% (active) | 98.7% (active) | 6 | 100% (active) | 98.6% (active) | 47 | 100% (active) | 99% (active) | 5 | 99% (active) | 95.9% (active) | 9 | 99% (active) | 98.2% (active) | 18 | 99% (active) | 99.2% (active) |
| COc1cccc2c1C(=O)c1c(O)c3c(c(O)c1C2=O)CC(O)(C(C)=O)CC3OC1CC(NCC2(O)OCC(O)C2O)C(O)C(C)O1 (stereo not given) | 50 | 96% (active) | 88.8% (active) | 34 | 98% (active) | 88.6% (active) | 33 | 98% (active) | 86.8% (active) | 44 | 97% (active) | 87.4% (active) | 34 | 98% (active) | 87.1% (active) | 40 | 96% (active) | 91% (active) |
| COC(=O)[C@]1(C)CCC[C@]2(C)c3ccc(C(C)C)cc3C(=O)C[C@@H]12 | 5 | 87% (active) | 95.9% (active) | 4 | 90% (active) | 99% (active) | 1 | 93% (active) | 96.2% (active) | 4 | 82% (active) | 89.5% (active) | 6 | 88% (active) | 97.7% (active) | -9 | 73% (active) | 94.5% (active) |
| C(=C\c1cnnc2ccccc12)/c1cccnc1 | 11 | 45% | 20.8% | 18 | 37% | -10.8% | 11 | 35% | 2.15% | 6 | 32% | 42.6% | 6 | 22% | -13.2% | 8 | 36% | 13.7% |
| CCOC(=O)C(CC(=O)O)=C(c1ccccc1)c1ccccc1 | -10 | -7% | 17.5% | -5 | -8% | 18.5% | 3 | 14% | 7.9% | -31 | 4% | 79.7% (active) | 11 | 0% | 25.1% | -10 | 7% | -7.95% |
